# In PubChem BioAssay (NCATS):
# Inconclusive results are not listed. Active and inactive are the calls of the source. Calls follow the shape of the dose curve; as a rule, active = well fitted inhibition curve with a large enough effect; inconclusive = small, poorly fitted or top-dose-only effect; inactive = flat fitted curve, though single readings scatter. Where a SMILES comes first, the peptide text is derived from it. The star is where a group is joined. Hexanoyl = CCCCCC(=O)*; PhAc = O=C(Cc1ccccc1)*
# Molecular target: Calcium and integrin-binding protein 1 (Homo sapiens) (UniProt Q99828)
# Experiment: Primary qHTS for Identification of Calcium Integrin Binding Protein 1 (CIB1) Competitor (AID 1508620);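 also: GST tagged CIB1 binding a fluorescein labelled alphaIIb integrin peptide tracer; top concentration of the series differs between compounds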
# Conditions: CIB1-GST / FITC-alphaIIb peptide fluorescence polarization; series mostly up to 57.7 µM; activity change, negative = inhibition: at the top concentration
# Summary of the method: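 CIB1-GST (1 uM final) and compound incubated 15 min at room temperature before adding FITC-alphaIIb peptide tracer (100 nM final). Competition for binding read by fluorescence polarization (ex 480, em 540) after another 15 min at room temperature.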
# % is scaled to controls: 0 for no effect and ±100 for the full control effect.
# Chain of Calcium and integrin-binding protein 1 (Homo sapiens) (Q99828 whole entry, looked up): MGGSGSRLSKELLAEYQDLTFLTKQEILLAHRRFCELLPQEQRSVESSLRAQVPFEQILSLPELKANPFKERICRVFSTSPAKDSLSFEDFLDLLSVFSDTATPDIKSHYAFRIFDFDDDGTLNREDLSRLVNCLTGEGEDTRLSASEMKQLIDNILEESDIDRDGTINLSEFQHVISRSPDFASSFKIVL
row,Compound,"activity change, negative = inhibition"
1,O=C(O)Cn1nnc(-c2ccc(CN(CCCCOc3ccc(CN4CCCC4)cc3)CCc3ccccc3)cc2)n1,-2.66% [at 114 µM] (inactive)
2,c1ccc2c(Nc3nnc(-c4ccncc4)s3)cccc2c1,4.08% [at 114 µM] (inactive)
3,CCCCCC(=O)N1CCC[C@H]1C(=O)N[C@@H](Cc1ccc(O)cc1)C(=O)OC (Hexanoyl-Pro-Tyr-OMe),-1.86% [at 114 µM] (inactive)
4,CCNC(=O)C1CC(F)(c2ccc(CN3CCCC3)c(F)c2)C1 (stereo not drawn),2.65% [at 114 µM] (inactive)
5,CC(C)c1c(NC(=O)Nc2ccc(Cl)cc2)c(=O)n(-c2ccccc2)n1C,-1.26% [at 114 µM] (inactive)
6,COc1cc(Nc2nc3c(s2)CCCC3c2ccccc2)ccc1-n1cnc(C)c1 (stereo not drawn),6.14% [at 30.2 µM] (inactive)
7,FC(F)(F)Oc1ccc(-c2ccc3nnc(C(F)(F)F)n3c2)cc1,-3.82% [at 114 µM] (inactive)
8,O=C(NC1Cc2ccccc2N(C[C@@H](O)CO)C1=O)c1cc2cc(Cl)sc2[nH]1 (stereo partly drawn),3.67% [at 114 µM] (inactive)
9,O=C(Nc1ccc(N2CCC(C(=O)N3CCOCC3)CC2)cc1)c1cnc(Oc2ccccc2)nc1,1.62% [at 114 µM] (inactive)
10,Cc1cc(C)c2nc(-c3ccccn3)cc(C(=O)Nc3ccc(S(=O)(=O)Nc4onc(C)c4C)cc3)c2c1,-22.8% [at 114 µM] (inactive)
11,COc1ccc(NC(=O)c2ccc(-c3ccc(C(N)=O)cc3C)cc2)cc1N1CCN(C)CC1,0.0897% [at 114 µM] (inactive)
12,CC(C)(C)NS(=O)(=O)c1ccc(-c2ccc3[nH]nc(N)c3c2)cc1,-5.17% [at 114 µM] (inactive)
13,CCCCC(=O)N1c2ccccc2NC2=C(C(=O)CCC2)C1c1ccccc1Cl (stereo not drawn),1.43% [at 114 µM] (inactive)
14,NCCCCN(Cc1nc2ccccc2[nH]1)[C@H]1CCCc2cccnc21,-0.368% (inactive)
15,Cc1ccc(-c2c(-c3nn(C)c4ncnc(N5CCC(N6CCCCC6)C5)c34)cnn2C)cc1 (stereo not drawn),-2.5% [at 114 µM] (inactive)
16,CC(CNS(=O)(=O)C(C)C)c1ccc(-c2ccc(C#N)cc2)cc1 (stereo not drawn),-5.29% [at 114 µM] (inactive)
17,Cc1cc(OCCN2CCOCC2)nn1-c1ccc2ccccc2c1,2.17% [at 114 µM] (inactive)
18,COc1cccc(C(=O)NCCNc2nc3cc(C)cc(C)c3cc2C#N)c1,2.74% [at 114 µM] (inactive)
19,CC[C@@H](Nc1c(Nc2cccc(C(=O)N(C)C)c2O)c(=O)c1=O)c1ccc(C)o1,6.51% [at 114 µM] (inactive)

row,Compound,"activity change, negative = inhibition"
1,COc1cnc(-n2cnc(C)n2)c2[nH]cc(C(=O)C(=O)N3CCN(C(=O)c4ccccc4)CC3)c12,-13.1% [at 114 µM] (inactive)
2,COc1ccc(N2CCN(CCCNC(=O)Cn3c(=O)c4cccn4c4c(C)ccnc43)CC2)cc1,3.81% [at 114 µM] (inactive)
3,CCCN(CCN1CCN(c2ccccc2OC)CC1)C1CCc2ncsc2C1 (stereo not drawn),5.06% [at 114 µM] (inactive)
4,Cc1occc1C(=O)n1ccnc1,-5.64% [at 114 µM] (inactive)
5,Cc1[nH]c2ccccc2c1CC(=O)N[C@@H](Cc1ccccc1)C(=O)N(C)c1ccccc1,5.62% [at 114 µM] (inactive)
6,CC1(C)CC=C(c2cnc3ccccc3c2)c2cc(C(=O)Nc3ccc(C(=O)O)cc3)ccc21,-12.3% [at 114 µM] (inactive)
7,NC1=NC2(c3cc(NC(=O)c4ccc(F)cn4)ccc3F)COCC2CS1 (stereo not drawn),1.02% [at 114 µM] (inactive)
8,Cc1ncc(NC(=O)c2ccc(CN3CCN(C)CC3)c(C(F)(F)F)c2)cc1Nc1nccc(-c2cccnc2)n1,20.6% [at 114 µM] (inactive)
9,Cc1cc(CNC(=O)c2cc(C(=O)NCc3ccc(F)c(C)c3)ncn2)ccc1F,2.19% [at 114 µM] (inactive)
10,O=C(c1ccc(Cl)c([N+](=O)[O-])c1)N1CCN(c2ccccc2F)CC1,-1.29% [at 114 µM] (inactive)
11,CCOC(=O)CNC(=O)[C@@H]1CCCN1C(=O)Cc1ccccc1 (PhAc-Pro-Gly-OEt),6.82% [at 114 µM] (inactive)
12,Cc1ccc(Nc2nnc(-c3ccc([N+](=O)[O-])cc3)o2)cc1Cl,2.53% [at 114 µM] (inactive)
13,CCc1nn(CCO)c(CC)c1Oc1cc(C#N)cc(C#N)c1,-0.538% [at 114 µM] (inactive)
14,Fc1ccc(-c2c3cccc(C(F)(F)F)c3nn2Cc2ccc(F)cc2Cl)cc1,-1.49% [at 114 µM] (inactive)
15,O=C(CCCCC1CCCCC1)N1CCC(c2cnc[nH]2)CC1,2.11% [at 114 µM] (inactive)
16,FC(F)(F)c1nnc2c(Sc3ccccc3)nc3ccc(Cl)cc3n12,0.57% [at 114 µM] (inactive)
17,NC(N)=NCCC[C@H](NC(=O)c1sccc1NS(=O)(=O)c1cccc2nsnc12)C(=O)O,-11.3% [at 114 µM] (inactive)
18,CN1C(=O)N(c2cc(Cl)cc(Cl)c2)C(=O)[C@@]1(C)Cc1ccc(Br)cc1,-4.73% [at 114 µM] (inactive)
19,COc1ccnc2[nH]cc(C(=O)C(=O)N3CCN(C(=O)c4ccccc4)CC3C)c12 (stereo not drawn),22.5% [at 114 µM] (inactive)
